Results as given in paper PMC4552634, “A New Set of Chemical Starting Points with Plasmodium falciparum Transmission-Blocking Potential for Antimalarial Drug Discovery” (PLoS ONE, 2015).
In all, about 13,000 compounds went through this assay and about 3,200 (25%) showed an effect of 50% or more. The list shows a part of the results.

Each compound was assayed on P. falciparum stage V gametocytes. Conditions: 48 h, 5 µM; inhibitor.
Parameters: BacTiter-Glo ATP luminescence viability of purified stage V gametocytes in 384-well plates, per cent inhibition versus DMSO

Compared with `Nc1ncc(-c2ccc(Cl)c(Cl)c2)c(N)n1` [TCMDC-138994], `Cc1nc2nc(N)nc(N)c2c(C)c1Cc1ccccc1` [TCMDC-137670] is lower in “% Inhibition” value: 6.577% for the first, -13.55% for the second.

Compared with `O=C(/C=C/c1ccc(Cl)c(Cl)c1)NC1CCN(Cc2ccc(O)cc2)CC1` [TCMDC-141741], `Cc1cc(F)ccc1C1CCN(CCCCNC(=O)c2ccc(NC(=O)c3ccc(Cl)cc3)cc2)CC1` [TCMDC-138363] is lower in “% Inhibition” value: 16.03% for the first, 13.4% for the second.

First: CCCCCCCc1ccc(-c2c(C)[nH]c(C)c(Cl)c2=O)cn1 [TCMDC-135816]
Second: Cc1[nH]c(C)c(-c2ccc(CCc3ccc(C(F)(F)F)cc3)nc2)c(=O)c1Cl [TCMDC-136051]
The “% Inhibition” value of the first is lower: 34.89% for the first, 71.49% for the second.

Going from `Cc1[nH]c(C)c(-c2ccc(CCc3cccc(C(F)(F)F)c3)nc2)c(=O)c1Cl` [TCMDC-136014] to `Cc1ccc(N)cc1-c1nc(NC2CC(C)(C)NC(C)(C)C2)nc2c1ccc(=O)n2-c1c(F)cccc1F` [TCMDC-135790], the “% Inhibition” value falls from 76.88% to 57.86%.

Going from `O=C(Cc1cccc2ccccc12)N1CCc2cc3nccc(N4CCN5CCC[C@H]5C4)c3cc21` [TCMDC-140040] to `CC(C)(C)c1ccc(NC(=O)c2cccc(CN3CCCN(CC4CCCCC4)CC3)c2)cc1` [TCMDC-135980], the “% Inhibition” value falls from -3.161% to -75.44%.

Compared with `O=C(Nc1ccccc1Cl)c1cc2ccccc2cc1O` [TCMDC-123494], `Cc1ccc(NC(=O)Nc2ccccc2F)cc1-c1ccc(C(=O)Nc2ccncc2)cc1` [TCMDC-133706] is lower in “% Inhibition” value: 9.579% for the first, -10.32% for the second.

Going from `CC(Nc1nc(Nc2ccc(F)cc2)nc(SCC(N)=O)n1)c1ccccc1` (stereo not shown) [TCMDC-125832] to `Cc1ccc(NC(=O)Nc2ccc(Cl)cc2)cc1-c1cccc(C(=O)Nc2ccc(F)cc2)c1` [TCMDC-133591], the “% Inhibition” value rises from -31.65% to -12.79%.

First: CCCCNc1cc(C)nc(NCc2ccccc2)n1 [TCMDC-123663]
Second: CCCCNc1nc(NCCCC)c2c(C)c(Cc3ccccc3)c(NCCCC)nc2n1 [TCMDC-138062]
The “% Inhibition” value of the first is lower: 33.56% for the first, 134% for the second.

First: Cc1cc(F)ccc1-c1nc(N(C)CCN(C)C(=O)N(C)c2ccccc2)nc2c1ccc(=O)n2-c1c(F)cccc1F [TCMDC-141720]
Second: Cc1ccc(C(=O)Nc2ccc(F)cc2)cc1-c1nc(NC2CC(C)(C)NC(C)(C)C2)nc2c1ccc(=O)n2-c1c(F)cccc1F [TCMDC-135391]
The “% Inhibition” value of the first is lower: 17.64% for the first, 95.1% for the second.

`Cc1cc(C(=O)Nc2ccc(C)c(-c3nc(N(C(=O)c4ccc(F)c(C)c4)C4CCNCC4)nc4c3ccc(=O)n4-c3c(F)cccc3F)c2)ccc1F` [TCMDC-135913] was tested, and the “% Inhibition” value was 55.46%.
